Results taken from PubChem BioAssay.
Values without a mark were called inactive.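 Rule for the calls: active = NADPH fluorescence slope more negative than the mean of all samples by about 3 SD, 99.7% confidence; inactive = the rest.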

These compounds were tested against Voltage-gated potassium channel subunit beta-2 (Rattus norvegicus) (UniProt P62483) (assay: KvBeta positive modulators, primary screen, biochemical, NADPH fluorescence (AID 623;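 note: fluorescence intensity change per second fitted from 20 to 320 s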)). Details: Recombinant KvBeta, NADPH fluorescence decrease slope, 10 min; at 10 µM; stronger effect = lower value.
Voltage-gated potassium channel subunit beta-2 (Rattus norvegicus), sequence (P62483 whole entry, looked up): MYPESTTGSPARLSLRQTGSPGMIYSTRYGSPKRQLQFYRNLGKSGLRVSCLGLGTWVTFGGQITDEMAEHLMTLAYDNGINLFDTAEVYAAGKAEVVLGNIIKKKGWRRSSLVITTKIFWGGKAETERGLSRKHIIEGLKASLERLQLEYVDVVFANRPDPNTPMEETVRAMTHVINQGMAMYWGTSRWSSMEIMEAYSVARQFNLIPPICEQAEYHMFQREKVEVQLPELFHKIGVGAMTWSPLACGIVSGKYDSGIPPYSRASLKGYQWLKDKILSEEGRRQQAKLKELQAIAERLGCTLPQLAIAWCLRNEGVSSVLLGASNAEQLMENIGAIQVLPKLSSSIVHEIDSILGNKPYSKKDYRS

SMILES | NADPH fluorescence slope
CC1=C(C(N)=O)C(c2ccc(Cl)cc2Cl)n2ncnc2N1 (stereo unspecified) | 2e-05
Cc1cc2c(s1)c1cnn(CC(=O)NCCc3ccccc3)c(=O)c1n2C | -7.6e-06
CCc1c(C)nc(N2CCN(Cc3ccccc3)CC2)[nH]c1=O | 2.9e-05
O=C1C2CCCN2C(c2ccc(Cl)cc2)N1c1nccs1 (stereo unspecified) | -6e-05
CCCCN(CC)S(=O)(=O)N1CCC(C(=O)NCc2ccc(F)cc2)CC1 | -2.1e-05
O=c1c2nnn(Cc3ccccc3)c2ncn1-c1ccccc1 | -8.2e-05
CNC(=O)CN(c1cc(C)ccc1OC)S(=O)(=O)c1ccc(C)cc1 | -1.4e-05
CCCCC(CC)C(=O)Nc1ccc(Cl)cn1 (stereo unspecified) | -7.8e-05
CCOC(=O)N1CCN(S(=O)(=O)c2ccc(Br)s2)CC1 | -1.3e-06
CC(=O)Nc1ccc(S(=O)(=O)n2cnc(C)c2)cc1 | 4.1e-05
Cc1ccc(S(=O)(=O)NCCCNC(=O)N2CCOCC2)cc1 | -4.9e-05
CC(=O)N(c1ccc(N(C(C)=O)S(=O)(=O)c2cccs2)cc1)S(=O)(=O)c1cccs1 | -0.000256
CCCCNC(=O)c1c(C)cc(=O)oc1C | -2.1e-05
COC(=O)c1ccc(CSc2nc3ccccc3c(=O)n2Cc2ccco2)o1 | -1.4e-05
N#CCCCN1C(=O)C(O)(CC(=O)c2ccc3c(c2)OCCO3)c2ccccc21 (stereo unspecified) | 1.9e-06
CN(C)CC(=O)N1c2ccccc2CCc2ccc(NC(=O)c3ccc(N)cc3)cc21 | -5.5e-05
